For 98 compounds, cytotoxicity results are on record in PubChem BioAssay AID431 (Sanford-Burnham Center for Chemical Genomics, 2006).

The campaign covered roughly 63,000 compounds. About 1,100 (1.7%) were called active.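 Rule for the calls: active = compounds whose percent cytotoxicity in the single-dose primary screen, scaled between solvent and toxic-drug controls, exceeds 50; inactive = the rest.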 Many of the other results were omitted from the sample, so actives are more common in it than they were. Potency and affinity values are given separately.

The test in a line: viability loss of HPDE-C7K cells – cell-based, fluorescence, HTS, primary screen (AID 431).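 Note: 0% = DMSO solvent wells and 100% = doxorubicin-treated wells.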 As to conditions: HPDE-C7K KRASV12 cells, Alamar Blue viability, 48 h; at 10 µM; stronger effect = higher value.
Turning to `O=C(c1ccco1)N1CCN(C(=O)c2cccn3c(=O)c4c5c(sc4nc23)CCCC5)CC1`, the cytotoxicity was -9.7% (inactive).

Consider `COCc1[nH]nc2c1C1(C(=O)Nc3ccc(F)cc31)C(C#N)=C(N)O2` (stereo not drawn), for which the cytotoxicity was -38.8% (inactive). Consider `CCOC(=O)N1CCN(C(=O)CSc2nnc(-c3cccs3)o2)CC1`, for which the cytotoxicity was 4.2% (inactive). As to `CCOc1ccccc1N1CC(O)=C(c2nc3ccccc3s2)C1=N`, the cytotoxicity is 64.8% (active). For `CCN(CC)C(=O)CSc1ncnc2c1nnn2-c1ccc(OC)cc1`, the cytotoxicity is -10.4% (inactive). Under `Cc1ccc(-c2noc(CN(C(=O)CCN3C(=O)c4ccccc4C3=O)C(C)C)n2)cc1` stands -8.2% (inactive); under `N#Cc1c(/N=C/c2ccco2)sc2c1CCC2`, 0.3% (inactive); under `O=C(Nc1ccc(Oc2ccc(NC(=O)c3ccco3)c(NC(=O)c3ccco3)c2)cc1)c1ccco1`, 29.9% (inactive). For `COc1ccccc1NS(=O)(=O)c1ccc(NC(C)=O)cc1`, the cytotoxicity is 1.6% (inactive).

`O=S(=O)(Nc1ccc(S(=O)(=O)N2CCCCC2)cc1)c1cccs1`: the cytotoxicity was -10.1% (inactive). `CCc1nc(NC2CCCCC2)c(C#N)c2c1COC(C)(C)C2`: the cytotoxicity was 62% (active). For `CCN1CCN(Cc2cc(=O)oc3ccc(Cl)cc23)CC1`, the cytotoxicity was -11% (inactive). For the compound `COc1ccccc1NC(=O)Nc1ccc2c(c1)OCCO2`, the cytotoxicity was -11.4% (inactive). With `CCOC(=O)c1[nH]c(C)c(C(=O)NCCN2CCOCC2)c1C`, the cytotoxicity was 8.4% (inactive). In the case of `Cc1ccc(NC(=O)CSC2=C(C#N)C(c3ccco3)C3=C(CC(C)(C)CC3=O)N2)cc1` (stereo not drawn), the cytotoxicity is 54.3% (active). Consider `N#Cc1nc(COc2ccccc2F)oc1N1CCCCCC1`, for which the cytotoxicity is -5.8% (inactive). In the case of `COc1ccc(C2/C(=C(/O)c3ccc(C)cc3)C(=O)C(=O)N2C)cc1` (stereo not drawn), the cytotoxicity was -6.1% (inactive).

On to `COC(=O)c1sc(NC(=O)COc2ccccc2OC)nc1C`, for which the cytotoxicity was -10.6% (inactive). In the case of `C=CCSC1=N/C(=C\c2ccc3c(c2)OCO3)C(=O)S1`, the cytotoxicity is 52.9% (active).

For the compound `C=CCNC(=O)c1c(N)n(-c2ccc3c(c2)OCO3)c2nc3ccccc3nc12`, the cytotoxicity is -6.4% (inactive). Under `COCCOC(=O)c1[nH]c2c(c1C)C(=O)CC(c1ccccc1)C2` (stereo not drawn) stands 71.5% (active). Regarding `CCOc1ccc(Nc2cc(C)nc(N3CCOCC3)n2)cc1`, the cytotoxicity was -19.5% (inactive). Regarding `O=S(=O)(Nc1ccc(-c2nc3ccccc3o2)cc1)c1ccccc1`, the cytotoxicity was 52% (active).

With `O=C1c2ccccc2-c2ncnc3cccc1c23`, the cytotoxicity was -4.9% (inactive).

On to `O=c1[nH]c(NCCO)nc2c1C1(CCCCC1)Cc1ccccc1-2`, for which the cytotoxicity is 17.6% (inactive). As for `O=C(CSc1nc2sc3c(c2c(=O)n1-c1ccccc1)CCCC3)NCc1ccco1`, the cytotoxicity was 71.9% (active). On to `Cc1ccc2c(c1)c1ncnc(N3CCOCC3)c1n2C`, for which the cytotoxicity is -7.1% (inactive).

Turning to `Cc1c(-c2ccccc2)nc(N)c(C#N)c1-c1ccco1`, the cytotoxicity was -7.4% (inactive).

Take `Cc1nc(Sc2nnnn2-c2ccccc2)c(C#N)c(C)c1C`: the cytotoxicity is -8% (inactive). Take `CC1Oc2ccccc2N(CC(=O)c2cccc(Cl)c2)C1=O` (stereo not drawn): the cytotoxicity is -8.4% (inactive). Take `O=C(Nc1cc(C(=O)N2CCOCC2)ccc1N1CCCC1)c1cccs1`: the cytotoxicity is -2.1% (inactive).

Take `CCn1c(=NC(=O)CSC(C)=O)sc2cc(F)ccc21`: the cytotoxicity is -9.8% (inactive).

Consider `COCCSc1ccccc1C(=O)Nc1cc(C)on1`, for which the cytotoxicity was 85.8% (active). As for `COc1ccc(Cn2c(-c3ccco3)nc3oc4ccccc4c(=O)c3c2=O)cc1`, the cytotoxicity was 8.5% (inactive).

As for `COc1ccc(-c2nnc(SCC(=O)N3CCCCC3)o2)cc1OC`, the cytotoxicity is -0.7% (inactive). As for `Cc1c(C(=O)N2CCOCC2)[nH]c2c1C(=O)CC(c1ccc(Cl)cc1)C2` (stereo not drawn), the cytotoxicity is -7.4% (inactive). On to `Cc1cc(C)n2cc(CSc3nnnn3-c3ccccc3C)nc2n1`, for which the cytotoxicity was -17.4% (inactive).

As to `CCCCOC(=O)Nc1ccccc1C(N)=O`, the cytotoxicity was -5.7% (inactive). As to `COc1cc(NS(=O)(=O)c2ccc(NC(=O)C3CCCO3)cc2)nc(OC)n1` (stereo not drawn), the cytotoxicity is -15.8% (inactive). For the compound `COc1cc(OC)cc(-c2nnc(SCC(=O)N3c4ccccc4Sc4ccccc43)o2)c1`, the cytotoxicity is -24.8% (inactive). `COc1ccc(-c2nc3cc(NC(=O)c4ccc5c(c4)OCO5)ccc3o2)cc1`: the cytotoxicity was -6.9% (inactive). As to `Oc1ccc(CNc2ccccc2F)c2cccnc12`, the cytotoxicity is 5.5% (inactive). Under `CC1CC(C)CN(S(=O)(=O)c2ccc(C(=O)Nc3nnc(-c4cccs4)o3)cc2)C1` (stereo not drawn) stands 56.6% (active). With `Cc1ccc(-c2cc(-c3ccc(C)o3)nc(N)c2C#N)cc1`, the cytotoxicity was -2.5% (inactive). As for `COc1ccc(-c2csc(N3CCOCC3)n2)cc1OC`, the cytotoxicity is 2.9% (inactive).

As for `COc1ccc(-c2nnnn2CCc2ccccc2)cc1`, the cytotoxicity was -2.2% (inactive). Regarding `CCc1nnc(NC(=O)c2cccc(C(=O)Nc3nnc(CC)s3)n2)s1`, the cytotoxicity was 53.1% (active). Under `COc1ccc(N(CC(=O)Nc2cc(C)ccc2OC)S(=O)(=O)c2c(C)noc2C)cc1` stands 9.5% (inactive); under `CCCCc1n[nH]c2c1C(=O)CC(C)(C)C2`, 1.2% (inactive); under `CCOc1ccc(N2CC(C(=O)Nc3cccc(C)c3C)CC2=O)cc1` (stereo not drawn), 15.6% (inactive). For `O=C(NCCCc1ccccc1)c1ccccc1O`, the cytotoxicity was -6.1% (inactive). Consider `C/C=C/Cn1c(N(C)Cc2ccccc2)nc2c1c(=O)[nH]c(=O)n2C`, for which the cytotoxicity is 5.8% (inactive). Turning to `CN1CCN(S(=O)(=O)c2ccc(NC(=O)c3cccs3)cc2)CC1`, the cytotoxicity is -16.7% (inactive). In the case of `COc1ccc2c(C)nc(Nc3nc(C)cc(C)n3)nc2c1`, the cytotoxicity is -1% (inactive). Under `COc1ccc(-c2nsc3c(N4CCN(S(=O)(=O)c5ccccc5)CC4)ncnc23)cc1` stands 56.4% (active); under `COc1cc2c(=O)n(-c3ccc(C)cc3)c(=O)n(CC(=O)c3ccc4c(c3)OCO4)c2cc1OC`, 2.3% (inactive); under `COc1cc(-c2nc3cnccn3c2Nc2ccccc2)ccc1O`, 16.3% (inactive). Take `O=C(NCc1ccco1)C(Cc1ccccc1)N1C(=O)c2ccccc2C1=O` (stereo not drawn): the cytotoxicity was -12.8% (inactive). In the case of `Cc1cccn2c(=O)c3cc(C(=O)NCCN4CCOCC4)c(=N)n(CCc4ccccc4)c3nc12`, the cytotoxicity was 10.9% (inactive). Consider `CCCCC(=O)O[C@]1(C(=O)CO)CC[C@H]2[C@@H]3CCC4=CC(=O)CC[C@]4(C)[C@H]3[C@@H](O)C[C@@]21C`, for which the cytotoxicity was -3.2% (inactive). Take `CCOC(=O)C1=C(C)N=C2SC(CC)C(=O)N2C1c1cccc(F)c1` (stereo not drawn): the cytotoxicity was -16.9% (inactive). For the compound `CC(c1ccco1)N(C(=O)C12CC3CC(CC(C3)C1)C2)c1ccccn1` (stereo not drawn), the cytotoxicity is -19.3% (inactive). Consider `CCc1cc2c(N3CCN(c4ccccc4)CC3)ncnc2s1`, for which the cytotoxicity was 91.1% (active). Under `CCOC(=O)c1[nH]c(C)c(C(=O)Nc2ccc(Cl)cc2)c1C` stands 10.1% (inactive); under `CCSc1nc2c(c(=O)[nH]c(=O)n2C)n1CC(O)COc1ccccc1C` (stereo not drawn), -11.9% (inactive); under `COc1ccc(C2C3=C(CCCC3=O)Nc3nc(C(F)(F)F)nn32)cc1OC` (stereo not drawn), -12.5% (inactive). Turning to `Cc1c(S(=O)(=O)N2CCN(c3cccc(C(F)(F)F)c3)CC2)c(=O)n(C)c(=O)n1C`, the cytotoxicity was 5.8% (inactive). Regarding `C/C=C/Cn1c(SCc2ccc(Cl)cc2)nc2c1c(=O)[nH]c(=O)n2C`, the cytotoxicity is 8.2% (inactive). Take `CCN(CC)S(=O)(=O)c1ccc(OCC(=O)NCc2ccccc2)cc1`: the cytotoxicity was 7.9% (inactive).

As to `COc1cccc(C2/C(=C(/O)c3cnn(-c4ccccc4)c3C)C(=O)C(=O)N2CCN(C)C)c1OC` (stereo not drawn), the cytotoxicity was 11.3% (inactive). Under `Cc1nc(SCC(=O)Nc2ccc(C)c(F)c2)c2oc3ccccc3c2n1` stands 24.5% (inactive). For the compound `O=C(NC1CCCCCC1)c1c(O)c2ccccc2[nH]c1=O`, the cytotoxicity was -13.7% (inactive).

As for `CCOC(=O)c1c(N)n[nH]c1-c1ccc(OC)cc1`, the cytotoxicity is 6.6% (inactive). Under `Cc1nnc2n(Cc3ccccc3)c(=O)c3c4c(sc3n12)CN(Cc1ccccc1)CC4` stands 1.6% (inactive); under `Cc1cc(C)c2nc(SCC#N)cc(C)c2c1`, 15.7% (inactive); under `Cc1ccc(/C=c2/sc3nnc(-c4ccccc4Cl)n3c2=O)o1`, 50.1% (active). With `CS(=O)(=O)N1CCc2cc(C(=O)O)ccc21`, the cytotoxicity was 8.3% (inactive).

Regarding `CSc1nc(N)nc(SCC(=O)OC(C)C)c1C#N`, the cytotoxicity was -1.2% (inactive). For `COc1cc(-c2nc3cnccc3n2C)cc(OC)c1OC`, the cytotoxicity was -11.3% (inactive). As for `COc1ccc(-c2csc(NC(C)=O)n2)cc1OC`, the cytotoxicity is 10.2% (inactive).

For the compound `CCC(c1nc2ccccc2c(=O)n1CCCn1ccnc1)N1C(=O)c2ccccc2C1=O` (stereo not drawn), the cytotoxicity is -3.6% (inactive). For `O=C(Nc1nnc(C2CC2)o1)c1ccc(S(=O)(=O)N2CCCc3ccccc32)cc1`, the cytotoxicity is 60.6% (active). With `CC1CCN(CC(O)COC2CCC(C(C)(C)C)CC2)CC1` (stereo not drawn), the cytotoxicity was 50.3% (active). Turning to `COCCNC(=O)c1c(N)n(-c2cccc(C)c2)c2nc3ccccc3nc12`, the cytotoxicity was 26.4% (inactive). For `CCCCn1c(=O)cc(O)c2ccccc21`, the cytotoxicity was -12.7% (inactive). Under `CCCOc1c(OC)cccc1C1CC(=O)Nc2cc3c(cc21)OCO3` (stereo not drawn) stands 9.6% (inactive). Turning to `CCOC(=O)/C=C1\NC(C)(C)Cc2cc(OC)c(O)cc21`, the cytotoxicity is 5.5% (inactive). Consider `CN(C)S(=O)(=O)n1cnc(-c2ccccc2)c1-c1ccccc1`, for which the cytotoxicity was -11.5% (inactive). In the case of `COc1ccc(-c2onc(C)c2-c2ccccc2)c(O)c1`, the cytotoxicity was 15.1% (inactive). Consider `O=C(Nc1nncs1)c1ccc(N2C(=O)C3C4C=CC(C4)C3C2=O)cc1` (stereo not drawn), for which the cytotoxicity is 10.1% (inactive).

Consider `CCc1ccccc1N(C(=O)c1cccs1)C1C=CS(=O)(=O)C1` (stereo not drawn), for which the cytotoxicity is -8.1% (inactive). Under `CCn1cc(C(=O)NCCc2ccccc2)c(=O)c2cc(F)c(N3CCN(C)CC3)cc21` stands 50.5% (active); under `COc1ccc(NC(=O)C2CC2)cc1-n1cnnn1`, -12.2% (inactive). In the case of `CCn1c2ccccc2c2nnc(SCCCn3c(=O)[nH]c4ccccc43)nc21`, the cytotoxicity is 2.7% (inactive). Under `CCSc1nnc(NC(=O)c2cccs2)s1` stands 22.4% (inactive). Regarding `CCc1ccc(-n2c(O)cnc2Nc2nc(C)cc(C)n2)cc1`, the cytotoxicity was -3% (inactive). With `O=C1CSC(=S)N1c1cccnc1`, the cytotoxicity was -10.8% (inactive). In the case of `O=C(Cc1cn2ccsc2n1)Nc1nc2c(s1)CN(Cc1ccccc1)CC2`, the cytotoxicity was -6.3% (inactive).
